Screening results deposited in PubChem by National Center for Advancing Translational Sciences (NCATS).
Pf growth 96h: P. falciparum growth inhibition at 96 hours; P. falciparum luciferase reporter growth, 96 h; Potency, µM (doses to about 28.7 µM), for the others: top-dose activity change, negative = inhibition, usual class: inhibitors; actives 6.9% (n = 320,000); AID 504834; also: % is scaled to controls: 0 for no effect and ±100 for the full control effect
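96 h incubation, 37 C, 5% CO2, of luciferase-reporter P. falciparum-infected RBCs (2% hematocrit, 0.05% parasitemia final) with test compounds; endpoint luminescence.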
Sm TGR block: S. mansoni TGR enzyme inhibition | AID 485364 | Q962Y6 | purified TGR, DTNB reduction, TNB absorbance 405 nm | Potency, µM (series often up to 114 µM), for inactives: at the top dose activity change, negative = inhibition, usual class: inhibitors | actives 3% (n = 360,000); also: % is scaled to controls: 0 for no effect and ±100 for the full control effect; nearly all actives have a fitted effect of over 60% in size
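TGR 20 nM + NADPH 100 uM (dispensed conc.), cpd preinc 15 min RT; start with NADPH (500 uM addition) then DTNB (15 mM addition). Kinetic TNB absorbance, 405 nm filter. Four-parameter Hill fit across titration.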
Pf growth 48h: inhibits P. falciparum growth in the first generation, 48 h | actives 5.9% (n = 310,000) | P. falciparum luciferase growth in erythrocytes, 48 h | AID 504832 | Potency, µM (titrated, usually from 28.7 µM), for inactives: at the highest dose activity change, negative = inhibition, hits mostly inhibitors; also: % is scaled to controls: 0 for no effect and ±100 for the full control effect
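Parasite viability was followed by luminescence of a genomically integrated firefly luciferase. Cultures held 0.1% parasitemia at 2% hematocrit (final), incubated under 5% CO2 at 37 C.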
SARS PLP yeast: SARS-CoV PLP inhibition in yeast | S. cerevisiae expressing SARS-CoV PLpro, growth rescue | Potency, µM (highest dose often 32.9 µM), without a hit: top-dose activity, positive = growth rescue, hits mostly activators | actives 0.19% (n = 330,000); calls by dose curve; also: 0% is about no effect; nearly all actives have a fitted effect of over 55% in size
Active calls of the source: *; i = inactive; ? = inconclusive; . = no result shown; [ ] = another dose, or the depositor's remark. A selection: hits, their analogues and other compounds. The true share with any hit is near 12%. Unless noted, calls follow the shape of the dose curve; as a rule, active = well fitted curve in the direction sought with a large enough effect; inconclusive = small, poorly fitted or top-dose-only effect, or another doubt; inactive = no such curve, though single readings can be large; an effect the other way counts as inactive or inconclusive. Potency is read from the fitted curve at half-maximal effect.

SMILES | Pf growth 96h | Sm TGR block | Pf growth 48h | SARS PLP yeast
N#CCCN1CCN(C(CNS(=O)(=O)c2ccc(Cl)cc2)c2ccccc2)CC1 (stereo unspecified) | 5.2µM* | 8% | -18% | -2%
CN1C(=O)C(C)(C)c2cc(S(=O)(=O)NCc3ccc(C(=O)NCc4ccco4)cc3)ccc21 | ? | -31% | 13% | 2%
Nc1nc(CN2CCN(Cc3ccccc3)CC2)nc(Nc2ccccc2)n1 | 13µM* | ? | ? | -5%
Cc1ccc(NC(=O)C(c2ccccc2)N2CCN(CC(=O)N3CCOCC3)CC2)cc1Cl (stereo unspecified) | ? | -22% | ? | 1%[6.58 µM]
OCC1(CCOc2ccccc2)CCN(C2Cc3ccccc3C2)CC1 | ? | ? | 8.3µM* | 0%
Cc1ccn2cc(-c3ccc(O)c(O)c3)nc2c1 | ? | ? | -92% | 0%
Cc1cc(OC(=O)CCNC(=O)OC(C)(C)C)c2c3c(c(=O)oc2c1)CCC3 | 4.7µM* | -1% | 4.7µM* | -6%
Cc1ccc(NC(=O)Cn2c(=O)n(CCCS(=O)(=O)C3CCCCC3)c(=O)c3ccccc32)cc1F | . | 3% | . | .
COc1cccc(-c2nnc(NC(=O)c3ccc(Cl)s3)o2)c1 | 12µM* | -13% | ? | -29%
Fc1ccc(C(CCCn2nnc(-c3cccnc3)n2)c2ccc(F)cc2)cc1 | -9% | 19% | 15µM* | -18%
O=C(CCN1C(=O)c2ccccc2C1=O)NCc1ccccc1 | 3% | 5% | 26% | 4%
CCN(CC)c1ccc(/C=N/NC(=S)NCc2ccccc2)cc1 | 9.3µM* | -10% | 13µM* | 12%
CC(c1ccon1)N(C)Cc1cn(C)nc1-c1cccc(Cl)c1 (stereo unspecified) | ? | 28µM* | -5% | 0%
O=C(/C=C/c1ccco1)N1CCc2ccccc21 | i | 7.9µM* | 275% | -13%
O=C(O)C1CCCCC1C(=O)NC1C2CC3CC(C2)CC1C3 (stereo unspecified) | 359% | 0% | -5% | 3%
Cc1ccc2cc3cc(C(=O)NCCC(C)C)oc3nc2c1 | ? | ? | 10µM* | -1%
COc1cc2c(cc1OC)C1=NC(=O)CN1C(SCc1ccc(C)cc1)=N2 | 0% | -3% | ? | 4%
Cc1ccc(N2C(=O)NC(NS(=O)(=O)c3ccc(Cl)cc3)(C(F)(F)F)C2=O)cc1C (stereo unspecified) | . | -1% | . | .
Cn1cnc([N+](=O)[O-])c1Oc1cccc(O)c1 | ? | 32µM* | -13% | -10%
CC1CC(C)CN(C(=O)CSC2=Nc3ccccc3C3=NC(Cc4c[nH]c5ccccc45)C(=O)N23)C1 (stereo unspecified) | 5.2µM* | -25% | . | -1%
O=C(Cn1ncc(Cl)c(Cl)c1=O)N1CCc2ccccc21 | -16% | 16µM* | 15% | -1%
CN(C)C(=O)c1ccc(-n2cnc3ccccc3c2=O)cc1 | 12µM* | 11% | -18%[5.75 µM] | -1%
Cc1cc2c(N)cccc2nn1 | 6% | 25µM* | ? | 6%
Cc1ccc(-c2cc3nc(-c4ccccc4)cc(C(F)(F)F)n3n2)cc1 | . | -16% | . | .
COC(=O)C1=C(c2ccc(F)cc2OCc2ccccc2)C[C@@H]2CC[C@H]1N2C(=O)N1CCC(O)CC1 | ? | 3% | 12µM* | -5%
SMILES | Pf growth 96h | Sm TGR block | Pf growth 48h | SARS PLP yeast
CN1CCN(S(=O)(=O)c2ccc(Cl)cc2)CC1 | 1.9µM* | 5% | -20% | 4%
COc1cccc(NC(=O)c2nn(C)c(C(=O)Nc3cccc(OC)c3)c2[N+](=O)[O-])c1 | 6.6µM* | -19% | 33% | 0%
COc1cc(C2c3c(-c4cc(C)ccc4O)n[nH]c3C(=O)N2CCCO)ccc1OCCC(C)C (stereo unspecified) | . | -2% | . | .
Cc1ccc(C)c(S(=O)(=O)N2CCN(C(=O)[C@@H]3CCCN3C(=O)c3cccs3)CC2)c1 | -1% | -20% | ? | 1%
Cc1ccc(NC(=O)C[n+]2ccn(C3=C([O-])c4ccccc4C3=O)c2)cc1 | -4% | 2% | 33% | 1%
CCN(Cc1ccccc1)S(=O)(=O)c1cc(C(=O)NCC2CCCCC2)ccc1OC | 12µM* | -4% | ? | 2%
CCc1ccc(/C=C2/SC(N3CCOCC3)=NC2=O)cc1 | 2% | -1% | ? | -2%
O=C(O)c1cccc(Cn2c(Cl)c(/C=N/NC(=O)c3cccc(O)c3)sc2=O)c1 | ? | 9% | 6% | 0%
CCc1ccccc1Nc1nc(N)nc(COC(=O)CCNS(=O)(=O)c2ccccc2)n1 | ? | -8% | 12µM* | 2%
O=c1c2ccccc2oc2c1oc1ccccc12 | . | . | . | -10%
Cc1ccc(Nc2cc(C)c3c(O)cccc3n2)cc1C | 2.6µM* | -18% | 2.6µM* | -2%
Cc1nc(C(=O)N2CCCC(Nc3ccc(C)c(C)c3)C2)cs1 (stereo unspecified) | 275% | 2% | 3% | 0%
Cc1ccc(S(=O)(=O)N2CCN(Cc3ccccc3Cl)CC2)cc1 | . | 11% | . | .
Cc1cccc(C)c1NC(=O)COC(=O)c1c2c(nc3ccccc13)/C(=C\c1ccc3c(c1)OCO3)CCC2 | ? | 6% | 8.3µM* | -4%
Cc1ccc(S(=O)(=O)N2CCCCC2)cc1NC(=O)COC(=O)c1ccc(O)cc1 | 0.23µM* | -11% | ? | 0%
Cc1oc(C)c2c(=O)ccc3c(c12)OC(N)=C(C#N)C3c1ccc(F)cc1 (stereo unspecified) | -2%[5.75 µM] | 18µM* | 13µM* | 8%
CCCCN(C(=O)c1cc(-c2ccncc2)nc2ccccc12)c1c(N)n(CC(C)C)c(=O)[nH]c1=O | . | . | . | 4%
Cc1cccc(N2CCN(C(=O)c3cc(S(=O)(=O)N(C)C)ccc3N3CCCC3)CC2)c1C | -8% | 5% | 0% | 3%
c1ccc(CNc2nc(-c3ccccn3)nc3ccccc23)cc1 | 0.66µM* | 10% | 1.5µM* | -6%
COC(=O)c1c(C)oc(C)c1S(=O)(=O)N(Cc1ccccc1)C(C)C | -25% | 32µM* | ? | -1%
OCc1ccccn1 | 13% | . | 6% | .
O=C(CN1CC[C@@]2(O)CCCC[C@H]2[C@@H]1c1ccc(F)cc1)NCc1ccco1 | ? | 40µM* | -10% | 0%
CCOc1ccc(CCNC(=O)C2CCCN(c3nnc(C)c4c(C)n(-c5ccccc5)nc34)C2)cc1 (stereo unspecified) | . | -1% | . | .
COc1ccc(-c2nnc(NC(=O)c3ccc([N+](=O)[O-])o3)o2)c(OC)c1 | 12µM* | ? | 15µM* | -5%
